The OligoGym collection

Target: C1orf106
Assay: pooled miR-30 sensor sort-seq; sequence = guide strand
Conditions: shRNA
Also: reference of the scale not given here.

Row | Sequence | sensor-assay potency score (higher = more potent)
1 | TTCAGGTACAAAGACTTGCACA | -0.854
2 | TTGAGCTCCTCGGACACGGCGG | -0.833
3 | TTATTGAAGTATTTAGCACTAA | -0.34
4 | TCTAGCAAGACAATACACCACC | -0.714
5 | TATATAAGGAGATAGAGGCTGT | 0.0357
6 | TAAGCCGCTCCGATCCTGCGGC | -0.585
7 | TTCTCCTCCAGGCACAGCCGAC | -1.78
8 | TAGAACCAGAGCACAGAGCGTT | -0.706
9 | TAAAACATAATCATATCACAGG | -0.615

Target: C1orf109
Assay: as above
Conditions: shRNA

Row | Sequence | sensor-assay potency score (higher = more potent)
10 | TTTTTAAAAAAAGACAACCTAA | -0.867
11 | TATCTTGTACAAGATCCTGGTG | -0.3
12 | TTTCTCTTCAGGTACGACTTTC | -0.727
13 | TATGTATCGATGATAGCACGTT | 0.283
14 | TTCTTTAGAAACATCAGGGTTC | 0.139
15 | TAAATAGACACTGAAAAGGTAT | -0.303
16 | TTTAGGTCCACAATAGAGGAAA | -1.1
17 | TGACAAAAGACACAAAACCAGG | -1.47
18 | TTATTAATAATAGTTATCTGGT | 0.0251
19 | ATCTTGTACAAGATCCTGGTGT | -0.231
20 | TTGAAAAATATCTATACCCTTT | -0.465
21 | TAGATGAAGGCAGCAGACCTTG | -1.04
